About 79,000 compounds went through this panel and 15% of them were active in at least one assay; those are over-represented in the sample as a whole. Calls of active or inactive are those of the source. Rule as the data show it: active = growth inhibition above about 70%; inactive = the rest.
experiment: NCI Yeast Anticancer Drug Screen. Data for the mlh1 rad18 strain (AID 175); conditions: S. cerevisiae mlh1 rad18 strain growth inhibition; at 50.0 µM; stronger effect = higher value
Procedure, shortened: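 Yeast w/ defined DNA-repair lesions; compound exposure; growth vs vehicle controls → % inhibition.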

Row | SMILES | growth inhibition
1 | OCCO | -30.6% (inactive)
2 | CCCCCCCCCCCC(=O)C1=C(O)C(O)CCC1=O (configuration not stated) | -16.9% (inactive)
3 | O=C(O)c1nn(-c2ccc(Cl)cc2)c2c1C(=O)c1ccccc1C2=O | 4.65% (inactive)
4 | COc1cc(OC)c(NC(=O)Nc2ccc([N+](=O)[O-])cc2OC)cc1Cl | -7.2% (inactive)
5 | COC(=O)[C@H](Cc1c[nH]c2ccccc12)NP(=O)(OCCC#N)OCC1OC(n2cc(C)c(=O)[nH]c2=O)CC1N=[N+]=[N-] (some centres not stated) | -65% (inactive)
6 | Cc1c(C(=O)Nc2ccccc2)nnn1-c1ccnc2cc(C(F)(F)F)ccc12 | 2% (inactive)
7 | CC1Oc2ccc3ccccc3c2C(C)N1C (configuration not stated) | 16.9% (inactive)
8 | CC(=O)OCC(OC(C)=O)C(OC(C)=O)c1cnn(-c2ccccc2)n1 (configuration not stated) | 22% (inactive)
9 | O=C1CCCCCCCCC1=O | -11.2% (inactive)
10 | CC(C)N(C=C(C#N)C#N)C(C)C | 4.6% (inactive)
11 | COc1cc(Nc2nc3cc(C(F)(F)F)ccc3nc2-c2ccccc2)cc(OC)c1OC | -23.9% (inactive)
12 | Cc1[nH]c(=O)[nH]c(=O)c1NC=O | -27.1% (inactive)
13 | CCCCNc1ccc2c(c1)Cc1ccccc1-2 | -8.35% (inactive)
14 | COc1ccc(/C=C2\CCC(Cc3ccccc3)(CN(C)C)C2=O)cc1 (configuration not stated) | -72.4% (inactive)
15 | COC(=O)c1c(C=O)cccc1[N+](=O)[O-] | 15.2% (inactive)
16 | COC(=O)c1ccc(Cl)c(Cl)c1Cl | -26.3% (inactive)
17 | N#CCc1ccc(C(C#N)C(=O)CCC(=O)C(C#N)c2ccc(CC#N)cc2)cc1 (configuration not stated) | 22.1% (inactive)

— PubChem BioAssay (NCI)
